From PubChem BioAssay (Tox21) come the findings set out here.

Records with an inconclusive call do not appear. Calls of active or inactive are those of the source. The call rests on the fitted dose curve; in most records, active means well fitted activation curve with a large enough effect in the signal ratio in the repeat runs (not every such curve was filed as active); inconclusive means weak or mixed curves; inactive means flat fitted curve, though single readings scatter; the % refers to the signal ratio.

This test is described as follows: qHTS assay to identify small molecule agonists of the hypoxia (HIF-1) signaling pathway (AID 1224846). The following applies: HRE-bla ME-180 cells, beta-lactamase ratio, 17 h; series mostly up to 76.8 µM. In short, it runs like this:
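Hypoxia-pathway activation was scored as increased beta-lactamase from an HRE-controlled reporter in ME-180 cells; plated at 2,000 cells per well with 0.5% dialyzed FBS, they were exposed 17 hrs to compounds and then given CCF4-AM.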
Take `CCOC(=O)c1ccc(NC(=O)CN2CCCCC2)cc1`: the outcome was inactive.

For `CCOc1ncc(F)c(=O)[nH]1`, the result was inactive.

Turning to `O=CNNC=O`, the result was inactive.

Consider `CC[C@H]1OC(=O)[C@H](C)[C@@H](O[C@H]2C[C@@](C)(OC)[C@@H](O)[C@H](C)O2)[C@H](C)[C@@H](O[C@@H]2O[C@H](C)C[C@H](N(C)C)[C@H]2O)[C@](C)(O)C[C@@H](C)/C(=N\OCOCCOC)[C@H](C)[C@@H](O)[C@]1(C)O`, for which the result was inactive.

For the compound `CCN(CC)c1ccc(C(=C2C=CC(=[N+](CC)CC)C=C2)c2ccc(S(=O)(=O)O)cc2S(=O)(=O)[O-])cc1`, the result was inactive.

For the compound `Nc1nc(-c2ccc([N+](=O)[O-])cc2)cs1`, the result was inactive.

With `Cc1oc(=O)oc1COC(=O)[C@@H]1N2C(=O)[C@@H](NC(=O)[C@H](N)c3ccccc3)[C@H]2SC1(C)C`, the result was inactive.

For the compound `CC(C)(C)S`, the outcome was inactive.

Regarding `C1=CCC2CC=CC2C1` (centres undefined), the result was inactive.

For `COc1cc(OC)c2ccc(=O)oc2c1`, the result was inactive.

For `CC(C)C1CCC(C(=O)N[C@H](Cc2ccccc2)C(=O)O)CC1` (some centres undefined), the outcome was inactive.

In the case of `CCCCCCOC(=O)CCCCC`, the outcome was inactive.

`C[C@@H]1C[C@H]2[C@@H]3CCC4=CC(=O)C=C[C@]4(C)[C@@]3(F)[C@@H](O)C[C@]2(C)[C@@]1(O)C(=O)COP(=O)(O)O`: the result was inactive.

Consider `CCCCCCCCCCCCCCCC(=O)OCC`, for which the result was inactive.

Regarding `CC(C)COC(=O)c1ccc(O)cc1`, the result was inactive.

Regarding `COc1ccc(C(=O)NCc2ccc(OCCN(C)C)cc2)cc1OC`, the outcome was inactive.

In the case of `CC(=O)NNC(C)=O`, the outcome was inactive.

As for `CCC(CO)(CO)CO`, the outcome was inactive.

As for `COc1ccc(-n2nc(C(F)F)cc2-c2ccc(S(C)=O)cc2)cc1` (centres undefined), the outcome was inactive.

With `O=C(O)c1cc(Cl)cc(Cl)c1O`, the outcome was inactive.

Turning to `C=CC(=O)NC(C)C`, the result was inactive.

For `CC(=O)OCCC(C)CC(C)(C)C` (centres undefined), the outcome was inactive.

Take `CCCCOC(=O)CCCCC(=O)OCCCC`: the outcome was inactive.

As for `CCCCC(CC)COS(=O)(=O)O` (centres undefined), the outcome was inactive.

Take `COC(C)(C)OC`: the outcome was inactive.

In the case of `COc1ccc(C2C(=O)c3ccccc3C2=O)cc1`, the outcome was inactive.

`Cc1ccc(S(=O)(=O)NC(=O)NC2CCCCC2)cc1`: the outcome was inactive.

For `CC1=CC[C@@]23C[C@@H]1C(C)(C)[C@@H]2CC[C@H]3C`, the outcome was inactive.

Consider `CCCCCCC(O)CCOC(C)=O` (centres undefined), for which the result was inactive.

As to `CC(=O)C(=O)CC(C)C`, the outcome was inactive.

Take `O=C(O)CCS`: the outcome was inactive.

As for `CC(=O)c1ccc[nH]1`, the outcome was inactive.

With `CC(C)(O)CCc1ccccc1`, the result was inactive.

As to `COc1ccc(C)cc1`, the result was inactive.
